Source: PubChem
In the library only some 2.6% were active in any assay of this set; here they are far more common.
Anthrax LT inh: blocks cellular internalization of anthrax lethal toxin; AID 912; 70,000 compounds, 0.67% hits; Potency, µM (doses to about 40 µM), inactives show at the top dose activity change, negative = inhibition, most hits filed as inhibitors; Cells, anthrax lethal toxin internalization, FRET ratio (460/530); also: % is scaled to controls: 0 for no effect and ±100 for the full control effect; nearly all actives have a fitted effect of over 50% in size
AmpC nodet inh: inhibitors of E. coli AmpC beta-lactamase without detergent; Potency, µM (series often up to 28.7 µM), without a hit: at the top dose activity change, negative = inhibition; 71,000 compounds, 1.8% hits; AmpC nitrocefin hydrolysis, absorbance 480 nm, no detergent; P00811; AID 585; also: % of control where 0% means no effect
Target sequence (P00811 whole entry, looked up): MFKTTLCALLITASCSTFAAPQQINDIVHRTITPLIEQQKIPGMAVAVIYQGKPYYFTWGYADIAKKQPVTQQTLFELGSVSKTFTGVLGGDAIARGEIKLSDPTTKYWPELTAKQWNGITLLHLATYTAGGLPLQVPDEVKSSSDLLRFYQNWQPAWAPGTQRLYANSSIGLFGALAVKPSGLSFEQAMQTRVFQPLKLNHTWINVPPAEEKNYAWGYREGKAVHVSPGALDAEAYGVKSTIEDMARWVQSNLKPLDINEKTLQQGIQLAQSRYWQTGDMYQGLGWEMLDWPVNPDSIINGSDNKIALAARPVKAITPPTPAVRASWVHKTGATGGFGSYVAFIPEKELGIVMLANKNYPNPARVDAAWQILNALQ
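Enzyme, pH 7.0 phosphate. Compound titrations were pre-incubated with AmpC for 15 min at room temperature before nitrocefin (stock 800 uM) addition; product formation was recorded at 480 nm every 20 s for 4 min.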
AmpC det inh: inhibitors of E. coli AmpC beta-lactamase with detergent. Potency, µM (titrated, usually from 28.7 µM), for the others: at the top dose activity change, negative = inhibition. purified AmpC, nitrocefin hydrolysis with detergent. AID 584. P00811. 71,000 compounds, 0.09% hits; active = well fitted curve in the direction sought with a large enough effect; inconclusive = small, poorly fitted or top-dose-only effect; also: % is scaled to controls: 0 for no effect and ±100 for the full control effect
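E. coli AmpC (5.3 nM) in 20 mM phosphate pH 7.0 with 0.01% Triton X-100, preincubated 15 min RT with compound; nitrocefin (2 uL of 800 uM stock) hydrolysis followed by 480 nm absorbance every 20 s over 4 min.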
Prx2 Sm inh: Schistosoma mansoni Prx2 inhibition. 65,000 compounds, 0.07% hits. Potency, µM. AID 448. S. mansoni Prx2 activity coupled to TGR/GSH (TGR is thioredoxin glutathione reductase), NADPH fluorescence loss, qHTS
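Purified S. mansoni TGR and Prx2 in pH 7.4 phosphate buffer with EDTA and Tween-20 were preincubated with compounds for 15 min. Further NADPH/GSH was added, then a 2.5 mM H2O2 aliquot initiated turnover, followed kinetically by NADPH fluorescence.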
* marks the source's active call; other numbers are inactive results; ? = inconclusive; . = no result shown; [ ] = dose if it differs, or a comment. Unless noted, calls follow the shape of the full dose curve. Potency is read from the fitted curve at half-maximal effect.

SMILES | Anthrax LT inh | AmpC nodet inh | AmpC det inh | Prx2 Sm inh
CC(C)NC(=O)c1cc2c(-c3ccc(Cl)cc3)nn(C)c2s1 | -4% | 0.79µM*[single pt active] | 11% | >57
CCOC(=O)N1CCN(c2c(NCCCN(CC)c3cccc(C)c3)c(=O)c2=O)CC1 | 1% | 84% | -3% | >57
CC1=C(C(=O)Nc2ccccc2)C(c2ccco2)C(C#N)=C(SCc2ccccc2)N1 (stereo not given) | ? | 5µM* | 9% | .
CC(C)NC(=O)N1CCCC2(CCN(C(=O)c3csnn3)CC2)C1 | -10% | 4% | 1% | >57
COc1ccccc1N1CCN(C(=O)c2sc3nc(-c4ccc(F)cc4)cn3c2C)CC1 | 16µM* | 126% | 13% | >57
CC(C)CO/N=C1/C[C@@H](O)[C@@H](O)[C@@H]2[C@@H]3C(=O)N(Cc4ccc5c(c4)OCO5)C(=O)[C@H]3CC[C@@H]12 | -7%[8 µM] | . | . | .
O=C1c2ccccc2C(O)N1c1ccc(Cl)cc1 (stereo not given) | -14% | -8% | 7% | >57
Nc1ccc(-c2cc(N)n(-c3ccccc3)n2)cc1 | ? | 35% | -4% | >57
Cc1cccc(NS(=O)(=O)c2cc(C(=O)OCC(=O)Nc3cc(C)on3)ccc2C)c1 | -24% | ? | 0% | >57
O=C(CC1(O)C(=O)Nc2cc(Cl)cc(Cl)c21)c1ccccc1O (stereo not given) | -5% | 13µM* | 10µM* | >57
COc1cccc(C2CC(c3ccc(C)cc3)n3nc(N)nc3N2)c1 (stereo not given) | 6% | 4µM*[single pt active] | 12% | >57
O=C(CCCCn1c(=O)[nH]c2ccccc2c1=O)N1CCN(c2ncccn2)CC1 | -8% | 4µM*[single pt active] | 14% | >57
Cc1cc(C)cc(OCC(=O)Nc2cccc(-c3nnc(-c4ccco4)o3)c2)c1 | -10% | 29% | -2% | >57
C[C@@]12CCC[C@](C)(C(=O)O)[C@@H]1CCc1ccc(O)cc12 | ? | -13% | 1% | >26
CCOc1ccc2[nH]c(C)c(CN(C)C)c(=O)c2c1 | ? | -3% | -3% | .
N#CC1=C2SCN(c3ccccc3)CN2C(=O)CC1c1c(Cl)cccc1Cl (stereo not given) | ? | 2.5µM* | 8% | .
O=C(C1CCCN(S(=O)(=O)c2cccs2)C1)N1CCC(N2CCCCC2)CC1 (stereo not given) | 8% | 4µM*[single pt active] | 31% | >57
COc1cccc(-c2cc(N)nn2C(=O)Nc2ccc(Cl)cc2)c1 | ? | 4µM*[single pt active] | 14% | >57
C=C(C)C1CC=C(C)C(OC(C)=O)C1 (stereo not given) | -3% | -1% | 10% | .
COc1ccc(-c2nnc(SCC(=O)Nc3cccc(Cl)c3)o2)cc1 | 1% | 7.9µM* | 3% | >57
O=C(Nc1ccccc1)c1ccccc1O | -13% | -10% | 2% | >57
Nc1nc2ccc(S(=O)(=O)c3ccc4nc(N)sc4c3)cc2s1 | -5% | 13µM* | -5% | >57
COc1ccccc1N1CCN(c2cc(=O)n(-c3ccc(Br)cc3)c(=O)[nH]2)CC1 | -10% | 16µM*[single pt active] | -2% | >57
COc1cc(C2C(C(=O)OC(C)C)=C(C)Nc3ncnn32)cc(OC)c1OC (stereo not given) | -1% | 4µM*[single pt active] | 14% | >57
O=C(Nc1cccc(F)c1)N1CC[C@@]2(CCCN(C(=O)c3ccncc3)C2)C1 | ? | 10% | 1% | >57
SMILES | Anthrax LT inh | AmpC nodet inh | AmpC det inh | Prx2 Sm inh
COCc1cc(C)nc(N2CCOCC2)c1C#N | -21% | 4µM*[single pt active] | 11% | .
CC(C)c1ccc(Cn2ccc3c4c(N)nc(NC5CC5)nc4ccc32)cc1 | 25µM* | 12% | -4% | >57
Cc1cc(C)cc(OP(=O)(Oc2cc(C)cc(C)c2)Oc2cc(C)cc(C)c2)c1 | ? | -16% | 22% | .
Cn1c(Cn2c(=O)sc3ccccc32)nnc1SCC(=O)Nc1cccc(F)c1 | -2% | 4µM*[single pt active] | 13% | >57
CN(C)CCCNc1c2c(nc3ccc(Cl)cc13)CCCC2 | ? | -6%[5.75 µM] | -4%[5.75 µM] | >57
CCOC(=O)C1CCCN(c2c(N3CCc4ccccc4C3)c(=O)c2=O)C1 (stereo not given) | 18% | 4µM*[single pt active] | 12% | >57
N#CC1=C2SCN(c3ccccc3)CN2C(=O)CC1c1cccs1 (stereo not given) | -13% | -6% | -5% | >57
CC(C)COC(=O)c1nnsc1NC(=O)Nc1ccccc1 | -27% | 16µM*[single pt active] | -2% | >57
O=C(CSc1nnc(Cc2cc(=O)[nH]c(=O)[nH]2)n1-c1ccccc1)N1CCCC1 | 8% | -17% | -1% | >57
Cc1ccc2nc(SCC(=O)NCc3ccco3)c(C#N)cc2c1 | -13% | 16µM*[single pt active] | 9% | >57
COc1cccc(-c2cc(C(=O)NCc3ccc(Cl)cc3)no2)c1 | 5% | 13µM*[single pt active] | 3% | .
